# Source: ChEMBL document CHEMBL4513216, “Probing the Open Global Health Chemical Diversity Library for Multistage-Active Starting Points for Next-Generation Antimalarials” (ACS Infect Dis, 2020)
# Among all 65,000 compounds or so, about 2,100 (3.2%) showed an effect of 50% or more. The median lay at about -52%. Shown is part of a subset that was picked to be rich in strong results.
# System: Plasmodium falciparum
# Test: Screen against P. falciparum Asexual Blood Stage (ABS), at 5uM
# Assay type: functional, Dd2
# Settings: tested at 5 uM
row,Compound,INHIBITION [%]
1,Cc1cc(-c2cc(S(=O)(=O)N3C[C@H](C4CC4)[C@@H](N)C3)c(C)s2)on1,71.2
2,CNCCc1nc2cc(F)ccc2[nH]1,-61.7
3,CCn1cncc1Cn1ncc2ccccc2c1=O,-114
4,Cc1cc(CNc2nccc(N)n2)c2[nH]c(C)c(C)c2c1,79.5
5,Cc1cnn(CC(C)NCCc2cccs2)c1 (stereo not drawn),-30.1
6,CO[C@H]1CN(Cc2ccc(C)o2)[C@@H]2CCCO[C@H]12,11.8
7,CC(C)=CCN1C(=O)[C@@H]2CC[C@H]1CN(Cc1cccnc1N)C2,-11.1
8,Cc1cccc(CN2C[C@@H]3OCCN(S(=O)(=O)N(C)C)[C@@H]3C2)n1,-43.1
9,CNC(=O)CN1CCO[C@H]2CN(CC3CC3)C[C@H]21,-76.5
10,O=C1CO[C@@H]2CN(CC3CCOCC3)C[C@H]2N1Cc1ccncc1,-115
11,Cc1cccc(Nc2cccc(C3CCCN(Cc4ncc[nH]4)C3)n2)n1 (stereo not drawn),89.4
12,CCCN1C[C@@H]2CC[C@H]1CN(C(=O)Cn1c(C)cc(C)nc1=O)C2,-79.2
13,Cc1nn(C)c2ncc(S(=O)(=O)N3CCN4CCCC4C3)cc12 (stereo not drawn),-67.5
14,CC(O)CN1CCC(CN(C)Cc2cc(F)cc3cccnc23)CC1 (stereo not drawn),87.2
15,CC(C)Nc1nc2c(c(NC3CC3)n1)CN(C(=O)Cc1ccsc1)CC2,75.6
16,O=C(NC[C@]12COC[C@H]1CN(Cc1cccnc1)C2)C1CCC1,-49.9
17,c1coc(CNc2ncc3c(n2)C2(CCNC2)COC3)c1 (stereo not drawn),-66
18,O=C1CO[C@@H]2CN(Cc3cccs3)C[C@H]2N1Cc1cccnc1,-28.4
19,O=C(N[C@@H]1CN(Cc2ccccn2)[C@@H]2COC[C@@H]21)C1CCC1,-89.5
20,COc1ccc(-c2ccccc2CCN)c(OC)c1,81.6
21,Cc1cnccc1CN1CC[C@H](Oc2cccc(F)c2)[C@@](C)(O)C1,80.2
22,COc1ccccc1-c1ncc(CN2CCCC[C@H](N(C)C)C2)s1,70.3

row,Compound,INHIBITION [%]
1,Cc1nc(CNCc2c(C(C)C)nn(C)c2N2CCOCC2)cs1,71.7
2,NC(=O)CCC1CCCN(c2ccnc3cc(F)ccc23)C1 (stereo not drawn),83.4
3,CN(C)[C@H]1CCCCN(C(=O)c2cccc(-c3cccc(F)c3)c2)C1,73.3
4,c1ccc(O[C@@H]2CO[C@@]3(CCCN(CC4CCOCC4)C3)C2)nc1,3.78
5,Cc1cnc(N2CC[C@H]3[C@H](C[C@@H](CN(C)C)N3C)C2)nc1,-51.8
6,COc1cc(CNCC(C)O)cc(Cl)c1OCc1ccc(C)cc1 (stereo not drawn),73.9
7,c1cnc(N2CCC3(CCCN(CC4CC4)C3)CC2)nc1,41.7
8,CC(=O)N1CCN([C@@H]2CN(C(=O)Cc3ccccc3C)C[C@H]2O)CC1,-146
9,CC(C)N1CCN(C(=O)Cc2csc(-c3ccco3)n2)CC1,-22.2
10,CNC(=O)[C@H]1C[C@@H]2CCN(Cc3ccncc3)C[C@H]2O1,-70.6
11,Cc1noc([C@@H]2C[C@H]3OCC[C@H]3N(C(C)C)C2)n1,-89.1
12,COc1cccc(CN(C)Cc2[nH]c3ccccc3c2C)c1O,88.7
13,c1cncc(COCC2CC[C@H]3[C@H]2OCCN3Cc2ccoc2)c1 (stereo partly drawn),-12.2
14,O=C1CO[C@@H]2CN(C3CCOCC3)C[C@H]2N1Cc1ccncc1,-24.5
15,NC1CCc2nc(-c3ccncc3)nc(Nc3cccc(F)c3)c2C1 (stereo not drawn),84.2
16,Cc1ccc(C(C)NCCc2nccn2Cc2ccccc2)o1 (stereo not drawn),80.7
17,Cc1noc(C)c1CN1C[C@@H]2CCCO[C@@H]2[C@H](NS(C)(=O)=O)C1,-59.8
18,CC(C)N1C(=O)C2(CCN(C)CC2)c2cc(F)ccc21,-10.7
19,COc1ccccc1CCN1CCCC(CN(C)Cc2ccc(C)o2)C1 (stereo not drawn),87.8
20,Cc1noc(C)c1CN1CC[C@H]2OCC[C@@]2(C(=O)N(C)C)C1,-41.2
21,CN(C)CCN1CCCC12CCN(C(=O)c1ccncc1)CC2,-98.9
22,CNC(C)Cc1ccccc1Sc1ccc(O)cc1 (stereo not drawn),88.2

row,Compound,INHIBITION [%]
1,CNS(=O)(=O)CC(=O)NC(C)Cc1ccccc1Br (stereo not drawn),-184
2,O=C1C[C@@H]2CC[C@H](CN1)N2C1CSCCSC1,-45.6
3,Cc1ccc(CC(=O)N2CCN(C(C)c3ccccc3F)CC2)cn1 (stereo not drawn),-146
4,CC(C(=O)N1CCCC1)N1CCCN(C(=O)Oc2ccccc2)CC1 (stereo not drawn),-54.8
5,CC(C)NC(=O)[C@H]1C[C@@H]2[C@@H](C1)OCCN2Cc1ccccn1,-84.2
6,CC(C)CN1CCCC2(CCN(c3ccccn3)C2)C1 (stereo not drawn),71.2
7,O=C(O)[C@@H]1CN(CC(=O)N2CCCCCC2)C[C@H]1c1ccc(F)cc1,-66.2
8,CN(C)c1nccc(N2CCO[C@H]3CN(Cc4ccco4)C[C@H]32)n1,-22
9,Oc1cccc2ccc(CN3CCC4(CCNCC4)C3)nc12,89.9
10,Cc1nc(CN2CCOC3(CCCC3)C2)oc1C,-101
11,O=C(Nc1ccccc1)C1=NOC2(CCNCC2)C1,-53.9
12,CC[C@H](C)[C@@H](CO)NC(C)Cc1ccc(F)cc1 (stereo partly drawn),41.2
13,CNCC[C@H]1CC(C)(C)Oc2ccc(OC)cc21,73.8
14,O=C(NCC(F)(F)F)C1=NOC2(CCCNC2)C1 (stereo not drawn),-61.4
15,Cn1ncc(NCc2cccc(OCC(F)(F)F)c2)c(Cl)c1=O,-44.7
16,O=C1CC[C@H]2[C@H](CCN2Cc2ccccn2)N1CC1CCOCC1,-82.3
17,Cc1cc(N(C)C)nc(N2CCCC2c2cccnc2)n1 (stereo not drawn),-15.1
18,O=C(c1ccc[nH]1)N1CCCC2(CCCN2Cc2cccnc2)C1 (stereo not drawn),-53.7
19,O=C1NC2(CCNCC2)CC1c1ccncc1 (stereo not drawn),-134
20,Cc1nn(-c2ccc(C(=O)O)cc2)c2c1C(c1ccsc1)SCC(=O)N2 (stereo not drawn),-82.6
21,c1ccc(N2CCCC3(CCN(Cc4cccs4)C3)C2)nc1 (stereo not drawn),73.4
22,c1ccc(CO[C@@H]2CC[C@H]3[C@H]2OCCN3Cc2ccsc2)nc1,-80.3

row,Compound,INHIBITION [%]
1,c1ccc(Oc2cccc(OC34CCCN(CC3)C4)c2)cc1 (stereo not drawn),76.9
2,Clc1ccccc1C1(c2ccnc(C3CC3)n2)CCNCC1,73.5
3,COCCN1C[C@@H]2[C@@H](OC)CCN(C(=O)Cc3ccsc3)[C@@H]2C1,19.2
4,CC(Cc1cccc(Cl)c1)NC(=O)Nc1cnn(CC(N)=O)c1 (stereo not drawn),-5.01
5,CNC(=O)[C@@]12CCCN(c3ncccn3)[C@@H]1CN(C)C2,-69.8
6,O=C(C1CCOCC1)N1CCC2(CCNCC2)C1,-36.9
7,Cc1cnn(CCNCC(O)COc2c(Cl)cccc2Cl)c1 (stereo not drawn),81.9
8,CC(C)(C)n1cc(C2=CCN(CCNC(N)=O)CC2)cn1,-161
9,Cc1ccc2c(c1)C1(CCNCC1)CC2NCCO (stereo not drawn),-23.2
10,O=C1C[C@H]2[C@@H](CCN2Cc2ccccn2)N1CCN1CCOCC1,27.7
11,CN(CCCOc1ccccc1)C(=O)c1csc(-c2nnc[nH]2)n1,77.1
12,O=C1N(Cc2cccc(F)c2F)CCCC1(O)CNCC1CCCCC1 (stereo not drawn),74.4
13,NC(=O)C1CN(C(=O)Cc2cccnc2)CCN(C2CCOCC2)C1 (stereo not drawn),-92.3
14,Cc1cccc(CN2CCN(C(=O)N(C)C)[C@@H]3CS(=O)(=O)C[C@@H]32)n1,-85.1
15,c1cc(CN2CCN(Cc3ccon3)C3(CCCCC3)C2)no1,-126
16,CC(c1cn2ccsc2n1)n1cc2[nH]cccc-2c1=O (stereo not drawn),-134
17,COc1cccc([C@@H]2CCN(Cc3[nH]nc(C)c3Cl)C[C@H]2O)c1,-12.4
18,COCCN1CCN(Cc2cccnc2)[C@H]2CS(=O)(=O)C[C@H]21,-9.43
19,Cc1c(C(=O)N2CCC(N3CCCCC3)CC2)n(C)c2ccc(Cl)cc12,88
20,CN1CCN(S(=O)(=O)c2ccccc2)Cc2cccnc21,-41.3
21,Cc1[nH]c(C2(N)CCCCC2)nc(=O)c1C,-60
22,COC(=O)N1CCC(Nc2ccc(C#N)c(Cl)c2)C1 (stereo not drawn),22.4

row,Compound,INHIBITION [%]
1,Cc1ccc(Cl)cc1N1CCC(CNC(=O)CCn2ccnc2)C1 (stereo not drawn),84.2
2,CC(Cn1cccn1)NCc1csc2c1CCCC2 (stereo not drawn),39.2
3,O=C(C1CCN(S(=O)(=O)N2CCCC2)CC1)N1CCC2(CC1)OCCO2,-133
4,Cc1nc(CN2CCN3C[C@H](Oc4cncnc4)C[C@H]3C2)cs1,-50.1
5,CCCc1nnc2sc(C3CCN(CC)CC3)nn12,-55.6
6,CC(C)CC(=O)N1CCC2(CC1)OCCO2,-80.4
7,Cc1cc(N2CCOC(c3ccccn3)C2)nc(N)n1 (stereo not drawn),75.1
8,NCC1Cc2cc(Oc3cc(F)c(CN4CCCC4)c(F)c3)ccc2O1 (stereo not drawn),77.8
9,O=C(Nc1cccnc1)[C@H]1CN(Cc2ccco2)C[C@H]2OCC[C@@H]12,-115
10,Fc1cccc(CN2CCOCC3(CCN(C4CCOCC4)C3)C2)c1 (stereo not drawn),78.2
11,O=C1CSC(c2ccccc2)c2c(n(C3CCOCC3)[nH]c2=O)N1 (stereo not drawn),-34.2
12,CN1CCN(Cc2ccsc2)Cc2cccnc21,-81
13,c1ccc(-c2cc(CN3C[C@H]4CC[C@H]3C4)on2)cc1,5.39
14,Fc1cnc(N2CCO[C@H]3CN(CC4CCCC4)C[C@H]32)nc1,25.4
15,CS(=O)(=O)N1CCN(CC2CC2)c2ncccc2C1,-25.9
16,c1cc(COC[C@H]2CCC[C@]23CNCCO3)ccn1,14.9
17,CN(Cc1ccco1)[C@@H]1CN(Cc2cccnc2)[C@@H]2CCCO[C@H]12,-40.9
18,N#Cc1cccc(C(=O)NS(=O)(=O)c2ccc(C#N)c(Cl)c2)c1,-49.2
19,CCN1CCN(Cc2nc(CC(C)C)no2)CC1,34.7
20,c1cncc(CN2CCO[C@@H]3CN(Cc4ccoc4)CC[C@@H]3C2)c1,30.1
